# In PubChem BioAssay AID652104 (National Center for Advancing Translational Sciences (NCATS), 2013):
# In all, about 410,000 compounds went through this assay and about 7,200 (1.8%) were called active. Roughly 7% stayed inconclusive and do not appear here. The list comes from a sample in which actives are over-represented; it also holds similar structures and randomly drawn compounds. Values without a mark were called inactive. Calls come from the whole dose curve; as a rule, active = well fitted activation curve with a large enough effect; inconclusive = small, poorly fitted or top-dose-only effect, or another doubt; inactive = no such curve, though single readings can be large or run the other way.
# Assay: qHTS of TDP-43 Inhibitors; note: nearly all actives have a fitted effect of over 50% in size; for growth rescue (activation): % of control where 0% means no effect
# Details: TDP-43 expressing yeast growth rescue, BacTiter-Glo, 24 h; series mostly up to 46.1 µM; growth rescue (activation): at the top concentration
# Outline: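 Growth rescue of TDP-43-toxic yeast measured as ATP luminescence (BacTiter-Glo). Cells grown to mid-log in raffinose, induced in galactose at OD600=0.02, exposed to compound 24 hr at 30 deg C.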
# Potency is the fitted concentration of half-maximal effect.
SMILES,growth rescue (activation),Potency
COc1cc(C(c2c(NC(=O)c3ccco3)sc(C)c2C)N2CCOCC2)cc(OC)c1OC (stereo not drawn),7.65%,
O=C(/C=C/c1ccccc1)N1CCN(Cc2cc(=O)n3nc(-c4ccccc4F)sc3n2)CC1,0.573%,
Cc1cccc(C)c1NC(=O)N1CC(C)OC(C)C1 (stereo not drawn),-20.1%,
O=C(c1ccc(N2CCOCC2)c([N+](=O)[O-])c1)N1CCN(S(=O)(=O)c2cccs2)CC1,1.03%,
Cc1nc2ccc(S(=O)(=O)NC(C(=O)NCc3ccccc3Cl)C(C)C)cc2s1 (stereo not drawn),23.9%,
Cc1ccccc1C(CC(=O)c1cccs1)C(C#N)C#N (stereo not drawn),,17.8 µM (active)
CCn1c(COc2ccccc2)nnc1SCC(=O)Nc1ccc2c(c1)OCCO2,-10.9%,
COc1ccccc1-c1cc(C(F)(F)F)nc(S(=O)(=O)CCCC(=O)Nc2ccc(F)cc2F)n1,,14.1 µM (active)
N/C(=N\OC(=O)Cc1ccccc1[N+](=O)[O-])c1ccc(Br)cc1,,15.8 µM (active)
CC1CCc2c(nc3ncnn3c2Nc2ccc(OC(F)(F)F)cc2)C1 (stereo not drawn),-0.0857%,
Cn1c(=O)c2c(-c3ccccc3Br)n(Cc3ccccc3)cc2n(C)c1=O,,22.4 µM (active)
CCOc1cc2[nH]c(=O)n(Cc3ccc(C(=O)NCCN(CC)CC)cc3)c(=O)c2cc1OCC,25.5% [at 9.22 µM],
O=C(CCCn1c(=O)c2cccn2c2cccnc21)NCc1ccc(F)cc1,6.44%,
CC(=O)c1ccc(NC(c2ccc(F)cc2)c2nnc(-c3ccccc3)o2)cc1 (stereo not drawn),1.24%,
CC(=O)N1CCCc2cc(S(=O)(=O)N3CCC(C(=O)NC4CCCCC4)CC3)ccc21,19.1%,
COC(=O)c1sc(N)c(C(=O)OC)c1COC(=O)CNS(=O)(=O)c1ccc(C)cc1,17.9%,
CCS(=O)(=O)c1ncc(N(Cc2ccc(F)cc2)Cc2ccco2)c(C(=O)Nc2cc(C)ccc2C)n1,13%,
CCOC(=O)N1CCN(c2cc(C)c([N+](=O)[O-])cc2F)CC1,18.9%,
CCCCN(CC)CCCNC(=O)c1nn(C)c2c1CSc1ccccc1-2,10.8%,
O=S(=O)(NCCc1ccccc1)c1ccccc1,12.3%,
COc1ccc(NC(=O)CSc2nccn2C2CCCC2)cc1OC,8.04%,
Cc1cccc(NS(=O)(=O)c2ccc([N+](=O)[O-])cc2)n1,-5.16%,
COc1ccc(N2CCN(C(=O)C3CCCN(C(=O)c4cc5sccc5n4C)C3)CC2)cc1 (stereo not drawn),9.85%,
COc1ccc2c(c1)Cc1sc(NC(=O)c3ccccc3Br)nc1-2,28.2%,

SMILES,growth rescue (activation),Potency
Cc1nn(C(=O)c2c(F)cccc2F)c(C)c1S(=O)(=O)N1CCOCC1,21.3%,
COCCNc1nc(-c2ccccc2)nc2c1oc1ccccc12,,12.6 µM (active)
O=C(Nc1ccc2nc(SCC(=O)N3CCCc4ccccc43)sc2c1)c1ccc(Cl)cc1,-7.69%,
Cc1ccc(-n2c(=O)c3cccnc3n2CC(=O)NCc2ccc(F)cc2)cc1C,,12.6 µM (active)
CCc1nnc(SCc2nc(-c3cccc(C)c3)oc2C)c2cc3sc(C)cc3n12,9.11%,
Cc1c(CNC2CCCCC2)c(C(=O)O)c(C)n1Cc1cccc(Cl)c1,-1.7%,
Cc1cccc2c(=O)cc(CSc3ccccc3NC(=O)C(C)C)[nH]c12,-0.795%,
CCOC(=O)CSc1nc2ccc(C)cc2n2cnnc12,0.643%,
Cc1cc(-c2ccccc2)n2nc(-c3ccccc3)cc2n1,3.2%,
CCCSc1ncc(Cl)c(C(=O)Nc2sc3c(c2C(=O)NCCOC)CCCC3)n1,24.9%,
O=C(O)COCC(=O)NCc1csc2ccc(Cl)cc12,-10.6%,
COC(=O)c1ccccc1NC(=O)c1ccc(COc2ccccc2Cl)o1,8.94%,
COC(=O)c1cc2c(N)c(C(=O)c3ccc(Cl)cc3)sc2nc1C(OC)OC,11.8%,
CCCCNc1c(-c2cccc(Sc3ccc(OC)cc3)c2)nc2ccccn12,-91.7%,
C=CCN1C(=O)C(O)(CC(=O)c2ccc(Cl)cc2)c2ccccc21 (stereo not drawn),1.69%,
Cc1ccc(N2CC(c3nnc(Cc4ccccc4Cl)o3)CC2=O)cc1 (stereo not drawn),22.1%,
Cc1cc(Nc2ccc(C)c(C)c2)n2ncnc2n1,14.1%,
CCN(CCCNC(=O)c1c(C)oc2ncn(CC(C)C)c(=O)c12)Cc1ccccc1,13.1%,
CCN(CCCNC(=O)c1cc(Nc2ccc(OC)cc2)nc2ccccc12)c1cccc(C)c1,20.5%,
O=C(NC1CC(=O)N(c2ccc(Cl)cc2)C1)C1CCCC1 (stereo not drawn),13.7%,
COc1ccc(S(=O)(=O)NCC(c2ccc(N(C)C)cc2)N2CCc3ccccc32)cc1OC (stereo not drawn),-42.7% [at 9.22 µM],
O=C(NCc1ccccc1)c1cc(-c2cccc(Cl)c2)on1,10.6%,
Cc1ccc(C(=O)Nc2c(C(=O)NC(C)(C)C)oc3ccccc23)cc1,14.8%,
COc1cc(NS(=O)(=O)c2ccc3ccccc3c2)c2ncccc2c1,,12.6 µM (active)

SMILES,growth rescue (activation),Potency
COc1ccc(NC(=O)CSc2ncnc3[nH]ncc23)cc1,-35.9%,
O=C(NCCc1ccccc1)C(=O)NCC(c1ccco1)S(=O)(=O)c1ccccc1 (stereo not drawn),11.7%,
Cc1ccc(C2C=C(c3ccc(Cl)cc3)Nc3nc(NC(=O)CCC(=O)O)nn32)cc1 (stereo not drawn),14.3%,
CCOc1ccc(N(CC)S(=O)(=O)N2CCCC(C(=O)Nc3ccc(C(C)=O)cc3)C2)cc1 (stereo not drawn),2.83%,
Cc1sc2ncnc(N3CCC(C(=O)Nc4ccc(F)cc4Cl)CC3)c2c1C,,15.8 µM (active)
O=C(CSc1ccc(-c2ccc(F)cc2)nn1)Nc1ccc2c(c1)OCCO2,17.7%,
Cc1nc2nc(NCc3cccc(Br)c3)[nH]n2c(=O)c1Cc1ccccc1,12.5%,
CCCCn1cc(S(=O)(=O)c2ccc(OCC)cc2)c(=O)c2cc(OC)c(OC)cc21,19.6%,
O=C(c1ccccc1F)N1CCC(c2nc3c(nnn3Cc3cccc(F)c3)c(=O)[nH]2)CC1,11.5%,
Clc1ncn(CCOc2ccccc2)c1Cl,,17.8 µM (active)
Cc1ccc(C(=O)Nc2ccc(OCc3cc(=O)n4c(C)csc4n3)cc2)cc1,13.1%,
Cc1ccc(-c2ccc(/C=C(\C#N)C(N)=S)o2)c([N+](=O)[O-])c1,,22.4 µM (active)
Cc1cccc(N2CCN(c3c(CN4CCCC4)c(=O)oc4ccccc34)CC2)c1C,9.53%,
Cc1ccc(Cl)cc1N1CCN(C(=O)CN2C(=O)COc3ccc(S(=O)(=O)N4CCOCC4)cc32)CC1,16.2%,
O=C(Cc1ccc(Cl)cc1)Nc1ccc2nn(-c3ccc(Cl)cc3)nc2c1,5.59%,
Cc1ccccc1S(=O)(=O)NC(=O)C1(C)CCN1C(=O)C1(c2ccc(Cl)cc2)CC1 (stereo not drawn),,28.2 µM (active)
CO/N=C(\N)c1ccc([N+](=O)[O-])cc1,14.3%,
COc1cc(C(=O)N2CCN(C(=O)COc3cccc(C)c3)CC2)cc(OC)c1OC,9.38%,
COc1ccccc1CN(C)C(=O)c1cc2ccccc2o1,20.2%,
Cc1cccc(NC(=O)Cn2c(=O)n(CCC(C)C)c(=O)c3cccnc32)c1,-4.57%,
Cc1ccc(Cn2c(=O)n(CCCC(=O)NCc3ccccc3Cl)c(=O)c3ccccc32)cc1,-11.2%,
Cc1cccc(NC(=O)CN(c2ccc(C(C)C)cc2)S(=O)(=O)c2c(C)nn(C)c2C)c1C,9.66%,
Cc1c(NC(=O)c2cc(=O)c3ccccc3o2)c(=O)n(-c2ccccc2)n1C,22.7%,
CCOCCCn1c(SCC(=O)Nc2ccc(CC)cc2)nc2ccccc2c1=O,8.55%,

SMILES,growth rescue (activation),Potency
S=C(NCC1CCCO1)N1CCN(c2ccc(Cl)c(Cl)c2)CC1 (stereo not drawn),,22.4 µM (active)
CCc1ccc(CN(Cc2ccco2)C(=O)COc2ccc(Cl)c(C)c2)cc1,6.26%,
O=C(Cn1ncc2c3ccccc3n(Cc3ccccc3)c2c1=O)NC1CCCCCC1,14.8%,
CCOC(=O)CN1C(C(=O)c2ccccc2)=C(OC(=O)C(C)(C)C)c2ccccc2S1(=O)=O,18.4%,
CC(NC(=O)COc1ccccc1)C(=O)NC1=NCCS1 (stereo not drawn),-24.5%,
COc1ccccc1-c1n[nH]c2c1[C@H](C)CC[C@H]2C(C)C,,25.1 µM (active)
COc1ccc(Cl)cc1NC(=O)c1oc(C)nc1C,-4.05%,
O=C1[C@@H]2C(c3cccnc3)=NO[C@@H]2C(=O)N1c1ccc(Cl)cc1Cl,,35.5 µM (active)
CCOc1ccc(/C=N/OCC(=O)NCc2cccs2)cc1,,11.2 µM (active)
Cc1cc(C)c(NC(=O)c2cc3sc(Cl)cc3n2C)c(C)c1,3.84%,
CNC(=O)c1nnc(Cc2ccc(Cl)cc2)o1,25.3%,
CCCn1c(C(C)Nc2nc(-c3ccc(C)cc3)cs2)nc2cc(Cl)c(N3CCCCC3)cc21 (stereo not drawn),,inactive
O=S(=O)(c1ccc2nc(N3CCN(c4cccc(Cl)c4)CC3)ccc2c1)N1CCCCC1,4.2%,
Cc1cccc(C2CC(=O)Oc3c2c(=O)n(C)c2ccccc32)c1 (stereo not drawn),-9.05%,
CCc1c(-c2ccc(F)cc2)ncn1Cc1cccc(-c2ccccc2)c1,,15.8 µM (active)
COc1ccc2[nH]c3ccc(OC)cc3c2c1,,8.91 µM (active)
Cc1ccc(N2CCN(c3ccc([N+](=O)[O-])cn3)CC2)c(C)c1,16.3%,
CC(C)(C)c1ccc(S(=O)(=O)Nc2ccc(O)c(Sc3nc4ccccc4s3)c2)cc1,17.8%,
COc1cc2nc(NCC(C)c3ccccc3)n3nc(-c4ccccc4)nc3c2cc1OC (stereo not drawn),-5.52%,
COCCCNC(=O)c1c(NC(=O)c2cc(=O)c3cc(C)c(C)cc3o2)sc2c1CCCC2,-1.04%,
COc1ccccc1NC(=O)C1=C(C)Nc2nc(SCC(=O)c3ccc(C)cc3)nn2C1c1ccccc1C (stereo not drawn),10.6%,
